# Test results reported in PubChem BioAssay (EPA / NIEHS).
# Active and inactive are the calls of the source. How the source made its calls: active means hit-call score of the fitted dose curve at least 0.9, where 1 is the maximum; inactive means score below 0.9.
# Experiment: CCTE_Shafer_MEA_dev_per_burst_interspike_interval: CCTE's Neural Network Formation Assay for Burst Interspike Interval, Shafer Lab (AID 2284044);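 further: mean spike spacing inside bursts as AUC over recordings on days 5 7 9 12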;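 on AC50: potency for a decrease of within-burst interspike interval below DMSO level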
# Procedure: (§1) CCTE_Shafer_MEA_dev assay is conducted using Axion Biosystems 48 well microelectrode array (MEA) plates and Maestro recording system. Each well of the MEA plate contains a grid of 16 microelectrodes embedded in the culture surface. Electrically active cells, such as neurons, can be cultured over the electrodes, and electrical activity in these cells can be recorded extracellularly. The spontaneous firing of neurons is captured from each electrode on a microsecond timescale providing both temporally and spatially precise data. […] The CCTE_Shafer_MEA_dev assay uses primary cultures of rat cortical neurons. Recordings are made on days post-plating 5, 7, 9 and 12. As these cultures mature over time, neural networks develop functional activity and form cohesive networks in which electrical activity can be highly coordinated. CCTE_Shafer_MEA_dev_per_burst_interspike_interval is 1 of 19 assay components of the CCTE_Shafer_MEA_dev assay. It measures the average time interval between spikes (action potential firings) within a single-electrode burst (temporally-clustered group of spikes) during a recording in a microelectrode array (MEA) using Axion Biosystems Maestro 768 channel amplifier with the AxIS adaptive spike detector. The mean inter-spike interval within bursts is averaged across the actively bursting electrodes to report a well-mean value. To collapse across multiple recordings made on days post-plating 5, 7, 9 and 12, the trapezoidal area-under-the-curve of the component is calculated.Data from the assay component CCTE_Shafer_MEA_dev_per_burst_interspike_interval was analyzed into 1 assay endpoint. This assay endpoint, CCTE_Shafer_MEA_dev_per_burst_interspike_interval, was analyzed in the negative analysis fitting direction relative to DMSO as the negative control and baseline of activity. Using a type of functional reporter, gain or loss-of-signal activity can be used to understand electrical activity.
# (§2) On the day prior to culture, each well was coated thoroughly with 150 uL of 0.05% polyethyleneimine (PEI, Sigma Cat P3143) in 50 mM HEPES (Sigma Cat H7523) at a pH of 8. The plate was incubated at 37C for one hour. PEI was rinsed out with 500 uL of sterile water three times. Plates were stored at 4C until the day of culture. This culture was plated at a seeding density of 1.5 x 10^5 cells/well on a 48-well MEA plate, prepared as described above. Cells were administered via a 25 uL media/laminin ([…]; Sigma Cat L2020-1MG) drop directly onto the microelectrode array, as adding the cells with the laminin results in better attachment than pre-coating with laminin. After 2 hours, an additional 475 uL of cortical media was added and the cells returned to the incubator. Exposure starts at day 0 of plating and is continued over twelve days of network development until the experiment is terminated. Cells are fed with fresh medium on DIV 5 and 9, following the recordings on those days. The entire volume of media in the well is exchanged and any vehicle or compound treatment is renewed. Complete details are found in OP-NHEERL/ISTD/SBB/TJS/2015-03-r0 (available on request, email shafer.tim@epa.gov). Measurement of the electrical activity is non-invasive, and recordings can be made from the same plate over multiple different days of the culture. In cortical neurons, this allows for the measurement of extracellular action potentials over the period during which networks form in the MEA plate.
Compound,outcome,AC50
CC(=O)CC(c1ccccc1)c1c(O)c2ccccc2oc1=O (stereo not given),inactive,
OCC(O)CO,inactive,
COC(=O)[C@H]1[C@H]2C[C@@H]3c4[nH]c5cc(OC)ccc5c4CCN3C[C@H]2C[C@@H](OC(=O)c2cc(OC)c(OC)c(OC)c2)[C@@H]1OC,,3.76 µM (active)
O=C1NC(=O)C(c2ccccc2)(c2ccccc2)N1,inactive,
CN(C)CCCN1c2ccccc2Sc2ccc(Cl)cc21,,8.95 µM (active)

# Experiment: CCTE_Shafer_MEA_dev_burst_duration_mean: CCTE's Neural Network Formation Assay for Mean Burst Duration, Shafer Lab (AID 2284045);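 on AC50: curve fitted for loss meaning shorter burst duration than DMSO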
# Procedure: as §1, with “CCTE_Shafer_MEA_dev_burst_duration_mean” for “CCTE_Shafer_MEA_dev_per_burst_interspike_interval”, “from the first spike” for “between spikes”, “firing) to the last spike in” for “firings) within”, “singe-electrode” for “single-electrode”, “burst duration” for “inter-spike interval within bursts”, “CCTE_Shafer_MEA_dev_burst_duration_mean,” for “CCTE_Shafer_MEA_dev_per_burst_interspike_interval,”
# as §2
Compound,outcome,AC50
CC(=O)CC(c1ccccc1)c1c(O)c2ccccc2oc1=O (stereo not given),inactive,
OCC(O)CO,inactive,
COC(=O)[C@H]1[C@H]2C[C@@H]3c4[nH]c5cc(OC)ccc5c4CCN3C[C@H]2C[C@@H](OC(=O)c2cc(OC)c(OC)c(OC)c2)[C@@H]1OC,,2.43 µM (active)
O=C1NC(=O)C(c2ccccc2)(c2ccccc2)N1,inactive,
CN(C)CCCN1c2ccccc2Sc2ccc(Cl)cc21,,4.79 µM (active)
